Several values for one entry are separate records, joined by “and”; a condition that tells them apart may be missing. Equal entries are not always repeated. Results filed as inconclusive are left out. A call without a number means that no potency is given here. A structure can be active in one record and inactive in another. Activity calls are given as the source filed them. Calls follow the shape of the dose curve; as a rule, active = well fitted activation curve with a large enough effect in the repeat runs; inconclusive = weak or mixed curves; inactive = flat fitted curve, though single readings scatter.
Potency is read from the fitted curve at half-maximal effect.

The assay is described as follows: Caspase-3/7 induction in HepG2 cells by small molecules, qHTS assay (AID 1346978). Also: nearly all actives have a fitted effect of over 15% in size. The settings on record: HepG2 caspase-3/7 activation, Caspase-Glo luminescence, 17 h; series mostly up to 92.4 µM. From the text:
National Center for Advancing Translational Sciences [NCATS] NIH Chemical Genomics Center [NCGC] U.S. Environmental Protection Agency [EPA] National Institutes of Environmental Health Sciences [NIEHS] National Toxicology Program [NTP] Assay overview: Apoptosis is a process of programmed cell death and plays a central role in the development of multicellular organisms. It is a highly regulated process and induces cell death by activating caspases, which are the members of cysteine aspartic acid-specific protease (caspase) family. Caspases involved in apoptosis are classified by their mechanism of action as initiator caspases (caspase-2, -8, -9 and -10) and executioner caspases (caspase-3, -6, and -7). Inhibition of apoptosis results in number of cancers, autoimmune diseases, inflammatory diseases and viral infection. To identify small molecule compounds that induce apoptosis, a homogeneous, luminescent Caspase-Glo 3/7 assay was used. Wild type HepG2 cells were used to screen Tox21 libraries for identifying caspase-3/7 activity inducers.
Assay Protocol Summary: HepG2 cells were dispensed at 2,000 per well in 5uL of culture medium into white solid bottom 1536-well plates (Corning Life Sciences, Corning, NY) using a Multidrop Combi (Thermo Scientific, Waltham, MA) dispenser. The assay plates were incubated at 37 C and 5% CO2 for 5hr, and then 23nL of compounds dissolved in DMSO and positive control were transferred using a Pintool station (Wako, San Diego, CA). The assay plates were incubated at 37C and 5% CO2 for 17hr. For caspase-3/7 activity read, 4uL of Caspase-Glo 3/7 reagent (Promega Corporation, Madison, WI) was added to each well of the assay plates using Flying Reagent Dispenser (FRD, Aurora Discovery, San Diego, CA) and incubated the assay plates at room temperature for 30min. The luminescence signal was quantified using a ViewLux plate reader (Perkin Elmer, Shelton, CT).
Turning to `CC(C)N(C(=O)SCC(Cl)=C(Cl)Cl)C(C)C`, the Potency result was “inactive”.

On to `Oc1cc(Cl)ccc1Oc1ccc(Cl)cc1Cl`, for which the Potency is 64.4 µM (active) and inactive.

`Oc1c(Cl)c(Cl)c(Cl)c(Cl)c1Cl`: the Potency result is “inactive”.

`O=C1C=CC(=O)C=C1`: the Potency entry was “inactive”.

`COP(=S)(OC)Oc1cc(Cl)c(Cl)cc1Cl`: the Potency result was “inactive”.

Consider `CNC(=O)N(C)c1nnc(C(C)(C)C)s1`, for which the Potency entry is “inactive”.

For the molecule `Nc1cccnc1`, the Potency result was “inactive”.

Turning to `c1nc[nH]n1`, the Potency result was “inactive”.

With `CCN(N=O)C(N)=O`, the Potency entry is “inactive”.

Consider `O=C(O)C(F)(F)C(F)(F)C(F)(F)C(F)(F)C(F)(F)C(F)(F)C(F)(F)F`, for which the Potency result is “inactive”.

Consider `Cc1cc(C)cc(C)c1`, for which the Potency result was “inactive”.

In the case of `CCC(C)(c1ccc(O)cc1)c1ccc(O)cc1`, the Potency entry is “inactive”.

In the case of `O=P(Oc1ccccc1)(Oc1ccccc1)Oc1ccccc1`, the Potency result is “inactive”.

`CC1(C)C(C=C(Cl)Cl)C1C(=O)OC(C#N)c1cccc(Oc2ccccc2)c1` (stereo not given): the Potency entry is “inactive”.

In the case of `CCCCN(CCCC)N=O`, the Potency result was “inactive”.

As for `NNC(N)=S`, the Potency result is “inactive”.

On to `CCN(CC)C(=O)/C(Cl)=C(\C)OP(=O)(OC)OC`, for which the Potency result is “inactive”.

`Nc1ccncc1`: the Potency result is “inactive”.

For the molecule `O=[N+]([O-])c1c(Cl)c(Cl)c(Cl)c(Cl)c1Cl`, the Potency result was “inactive”.

Regarding `CCCCC(CC)COC(=O)Cl` (stereo not given), the Potency entry is “inactive”.

For `CCN(CC)N=O`, the Potency result is “inactive”.

For the molecule `CC(C)=CC1C(C(=O)OCc2coc(Cc3ccccc3)c2)C1(C)C` (stereo not given), the Potency result was “inactive”.

`CC(C)(c1cc(Cl)c(O)c(Cl)c1)c1cc(Cl)c(O)c(Cl)c1`: the Potency result is “inactive”.

Take `COc1ccc(C(CN(C)C)C2(O)CCCCC2)cc1` (stereo not given): the Potency result is “inactive”.

As to `CCCCCc1cc(O)cc(O)c1`, the Potency entry is “inactive”.

Turning to `Nc1ccc(Cl)cc1N`, the Potency was 22.6 µM (active) and 8.89 µM (active).

On to `Oc1ccc(-c2ccccc2)cc1`, for which the Potency result was “inactive”.

Turning to `Cc1ccc2c(c1N)C(=O)c1ccccc1C2=O`, the Potency entry is “inactive”.

Take `CCCCN(CC)c1c([N+](=O)[O-])cc(C(F)(F)F)cc1[N+](=O)[O-]`: the Potency result was “inactive”.

As to `Cc1cc(Cl)ccc1OCCCC(=O)O`, the Potency result was “inactive”.

For the molecule `CCCCCCCCC(=O)NCc1ccc(O)c(OC)c1`, the Potency entry is “inactive”.

Consider `CC(C)(C)c1ccccc1O`, for which the Potency entry was “inactive”.

As for `CC(C)c1ccc(CO)cc1`, the Potency entry is “inactive”.

As to `Nc1ccc(-c2ccccc2)cc1`, the Potency entry is “inactive”.

For `Oc1cc(Cl)c(Cl)cc1Cl`, the Potency result was “inactive”.

For `CCOc1cc(Oc2ccc(C(F)(F)F)cc2Cl)ccc1[N+](=O)[O-]`, the Potency result was “inactive”.

As for `C=CCN(CC=C)C(=O)C(Cl)Cl`, the Potency result is “inactive”.

As for `c1ccc(-c2cccc(-c3ccccc3)c2)cc1`, the Potency result was “inactive”.

`O=C(NC(=O)c1c(F)cccc1F)Nc1ccc(Cl)cc1`: the Potency entry was “inactive”.

With `C=CCc1ccc(OC)cc1`, the Potency entry is “inactive”.

The values are drawn from PubChem BioAssay (Tox21).
